From the supplement of paper PMC3334620
In all, about 33,000 sequences were measured (“E-score (-0.5 to 0.5)”: median about -0.01, highest 2% from about 0.26 on). This excerpt belongs to a sample that is enriched for the highest values.

Biological target: Ste12 (UniProt P13574)
Test: PBM E-score (8-mer binding enrichment) (E-score (-0.5 to 0.5)); higher = stronger / more preferred TF binding
Conditions: protein concentration: 200 nM; construct: GST-DNA-binding domain
Description: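 Universal 'all 10-mer' protein binding microarrays (Agilent AMADID 015681) probed with GST-tagged S. cerevisiae TFs (full-length or DBD) made by in vitro transcription/translation (PURExpress), about 100-200 nM. Bound TF was detected with fluorescent anti-GST. Each ungapped 8-mer (which stands for itself and its reverse complement) is scored by the PBM enrichment score (E-score), a modified Wilcoxon-Mann-Whitney statistic from -0.5 to +0.5, computed with the Universal PBM Analysis Suite. Scale: above 0.35 generally sequence-specific binding.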

Chain of UniProt P13574 (P13574 whole entry): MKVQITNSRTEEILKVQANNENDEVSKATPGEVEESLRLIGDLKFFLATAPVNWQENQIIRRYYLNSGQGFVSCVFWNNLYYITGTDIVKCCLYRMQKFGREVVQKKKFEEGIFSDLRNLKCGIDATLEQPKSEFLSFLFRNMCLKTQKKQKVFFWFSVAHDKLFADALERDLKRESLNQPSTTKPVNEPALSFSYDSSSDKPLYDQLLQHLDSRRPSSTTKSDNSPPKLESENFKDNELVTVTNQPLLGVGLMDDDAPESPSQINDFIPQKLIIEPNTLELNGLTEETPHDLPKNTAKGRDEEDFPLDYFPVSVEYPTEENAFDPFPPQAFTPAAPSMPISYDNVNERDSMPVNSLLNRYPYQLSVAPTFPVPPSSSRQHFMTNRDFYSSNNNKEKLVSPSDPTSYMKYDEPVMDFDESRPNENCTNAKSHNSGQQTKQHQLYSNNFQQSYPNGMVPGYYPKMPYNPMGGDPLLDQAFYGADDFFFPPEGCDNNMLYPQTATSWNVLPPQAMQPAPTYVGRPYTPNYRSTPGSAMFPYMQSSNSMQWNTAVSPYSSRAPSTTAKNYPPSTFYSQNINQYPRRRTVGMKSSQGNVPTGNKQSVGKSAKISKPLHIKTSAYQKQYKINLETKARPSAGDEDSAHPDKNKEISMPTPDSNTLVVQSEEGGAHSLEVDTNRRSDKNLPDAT

Sequence	PBM E-score
TTCCAAAA	0.277
AAATTAGA	0.283
AAACACTT	0.12
CTCATAAA	-0.00236
CAAAAAAG	0.159
AGTCTAAT	0.00604
AAAACCAA	0.209
ACTATAAC	-0.0368
CTTTTTAA	0.104
ATAAACCG	0.0871
ATTTTTAC	0.207
TAACGAAA	0.298
CGGCTAAG	0.0459
AGACCACG	-0.255
AGGGTGGC	-0.0324
CACTGGAA	-0.101
GGTGCGAA	0.2
ATCGCGAT	0.0912
AAACGGAT	0.265
CCATTTTC	0.0892
ATCTGAAT	0.0272
GCTTGGGA	-0.164
CCCTAGTA	0.0343
CTTTGTTC	0.227
TATTTGCA	0.0371
CTGACCGC	0.123

Sequence	PBM E-score
GTTATAAA	0.218
AAGGGAGG	-0.0233
AAAATACA	0.143
ACCCTCCC	0.378
CACACTTC	0.00873
AATGTTTC	0.318
ACCAACCT	0.0089
AATTGCAT	0.0393
GCGGTCAA	-0.0277
AGAACAAG	0.0467
TTCAAAAA	0.298
CATGGCGG	-0.0453
CTTATTTA	0.171
GCTGAAAC	0.485
ACTCTGAA	0.177
CACTGCAC	-0.14
ATTTGAGA	0.126
AACCAATA	0.195
TTAATAAA	0.344
AGGAGCGC	-0.0491
CAAAAATG	0.182
AAACACGA	0.129
CTGATCAG	-0.0327
CGCTCTGA	0.0576
ATCATTAG	0.0954
CCTTTCCC	-0.0368

Sequence	PBM E-score
GCCACCCC	-0.0121
CTTCGAAA	0.132
CCATTGCA	0.0632
ATCTGCCC	-0.153
ATGAGTTA	-0.0873
ACCGCCCG	-0.057
ATTAATAC	0.263
CCCTGTTA	0.279
GCCTGAAA	0.273
AAAATGAG	0.124
AGATGAAC	0.098
AAGAAGAG	-0.00818
GCGTTTAA	0.103
GGCAAGAA	0.0412
CATCAAAA	0.221
ATTTTGTA	0.16
GATATTGC	0.0418
GTTTAAAC	0.214
CGCGGGAC	0.012
AGCGACAC	0.0304
ACTCCTAA	-0.0995
CCCCGGGG	-0.186
CCAGCAAG	-0.148
CAGTTACA	0.0929
CAATGTGC	-0.133
AGAGTCTC	-0.00303

Sequence	PBM E-score
AAAAATTG	0.263
TCAAACCA	0.278
CAATTCTC	0.00128
CCTAGAGC	-0.189
GATTAATA	0.246
ATATGAAA	0.346
ATGAGAAC	0.118
GGGAGAAC	-0.0492
ATACAAAA	0.209
ATGCGATG	0.00552
ACCCAGGT	-0.218
AAAAACAC	0.233
ATGGGAAG	-0.0232
AACGATCG	0.0136
AATAAGAA	0.276
CAAGTTCG	-0.0514
GGCGCTTA	0.0142
AGTTTGCG	0.122
GTTTGATA	0.301
CTTCAAAA	0.191
GCATTTAA	0.12
AGGAAAAC	-0.0394
CCCAAAGA	0.18
CTTTCTTA	0.0052
GAAAAAGA	0.241
CCTGGTAG	-0.00862

Sequence	PBM E-score
AAGTATGC	-0.197
TATTTCAA	0.282
AAACAACA	0.287
AATGTTTG	0.0124
CAATATAC	0.116
AAAATGAA	0.27
CGCTCTTC	0.00173
ACTTTTAC	0.263
CTTGGCTA	0.0252
ATTTCTAC	0.253
AAACCTTC	-0.0506
GACTAGGA	-0.047
AGGCGAGA	-0.195
GAAATGAA	0.331
AGCCATGC	-0.0768
GTGTAGGA	0.0365
GCTTTCAC	0.0706
CTCTCCTC	-0.168
ACAGAATG	0.0528
AGTTTTAG	0.12
AAACATGG	0.206
AATTTCAT	0.0623
ATTTCGGA	0.181
AATAAAAC	0.245
ATAAGCCC	-0.0186
CGCTGAAA	0.251

Sequence	PBM E-score
CCTCCCCG	0.283
TGGTGAAA	0.277
CATTTATC	0.0356
ATTGCGAG	0.127
AAATATTC	0.14
AAGAGCTT	-0.0673
AAATTGTA	0.048
CTTAGCAC	-0.0994
ATTGAGAA	0.277
ATGCGCAT	0.0672
CTAGTTGA	0.175
AAATTTAT	0.263
CCGTTGAA	0.0239
ATATTTCA	0.139
ATGTTTTA	0.374
ATATGCTC	0.0529
ATCTAAAC	0.127
AGAAACAC	0.121
TATGGAAA	0.292
CCGTTTAA	0.135
GGACAGGA	-0.152
CCTCTTTC	-0.0876
CGCCCCAA	0.296
CATTTTAC	0.254
ACTAGTCC	-0.104
AAAATCTC	0.119

Sequence	PBM E-score
TAAATTGA	0.288
ACGGAGTG	-0.043
GTGTATCA	0.301
ACTATTAC	0.0443
CTCCAAAA	0.183
CTCAACGA	-0.137
TTGCAAAA	0.242
CGAAAAAC	0.0959
ATCAAAAA	0.316
GCGGAAAA	0.253
CTGATACA	0.28
ACTTTAAG	0.225
CCCTAACG	-0.00496
CCGCCCCC	-0.00614
ATAGTTTA	0.0232
ATTGAGGG	-0.124
CCAATCTC	0.0596
AAACAAAG	0.233
AAGGTCCC	-0.279
ATTGTGTA	0.274
AGGAGGGA	-0.0567
CCCGCGGG	0.0996
ATCGAGTA	-0.0649
GCAAAGCA	-0.148
AAATTTAA	0.289
CTAACCAA	0.186

Sequence	PBM E-score
TACTCCCA	0.056
GCCGACGA	0.17
AAATGATA	0.292
TTAACAAA	0.246
CGGTTTAA	0.00247
CCCTCCCC	0.333
CATGAAAC	0.484
GGCCCGCC	0.0329
CGCTAGTC	-0.27
ACAGTGCA	-0.00511
TCTTGAAA	0.308
AAATAATC	0.171
ATCAAACA	0.27
AACGTTTG	0.0498
CCTCAAAA	0.198
ATGAGAGC	-0.126
CGCCGGCG	0.275
CAGTGGGC	-0.199
AATGCGGT	-0.0129
CGCCCCTC	0.351
CTTTGTAA	0.152
ATATTGAT	0.248
AGTGTTTA	0.174
ATACGATC	0.157
GAACCCAA	-0.0682
AAACCCAA	0.349

Sequence	PBM E-score
GAATAATC	0.00357
AGCAGTGA	-0.0211
CCGCGCGG	0.321
CAAAAAGA	0.178
CGGTTTCC	0.1
GAAAAAAC	0.174
AGGGGAGG	0.348
CAACAGCA	0.021
GATTATTA	0.196
CCATGGCG	-0.0357
GCGTTTAC	-0.0566
CTTGCGAC	-0.128
ACCCACCA	0.0136
CTTGTTAC	0.129
GAAACAGC	0.232
CAAAAGAC	0.0341
GCCACGAC	0.0374
ATAATTAA	0.276
GGTAGAAC	-0.101
TGGTGACA	0.048
ACTTGGAT	0.0871
AATAAGAT	0.00235
CAAAACGG	0.302
GCTTTTTA	0.271
GCAATCAA	0.0398
GGTTTCAA	0.416

Sequence	PBM E-score
ATGGTAGC	-0.0629
ACACATAA	0.19
CAAACCGC	0.00675
AGGTTTCC	-0.0692
GAGACCTA	-0.0109
AAATATGT	0.226
AGCACAAT	-0.16
AAACATCC	0.249
ACGTTTTG	0.222
GTGAAATA	0.169
AACTCGCC	-0.0534
TAAAAACA	0.223
CATAAAAA	0.175
CTGTGCAA	-0.101
ACAATATA	0.271
GAAACGGC	0.229
CAATGCGA	-0.00861
AAGTGGGC	-0.0304
CAAACATG	0.179
AGCTGAAC	-0.288
GGCCACAA	0.0783
CAGGTTCA	-0.0316
ATATGAAC	0.154
AATTTCCG	0.211
CCATCAAC	-0.144
AGACCTAG	-0.0522

Sequence	PBM E-score
ATCTAAAT	0.172
CGTCACCC	0.0725
AGATGAAG	0.102
ATACATAA	0.21
AGATAAAA	0.245
CGCCCTTA	-0.0507
AACGAAAG	0.0635
GATGAATC	0.0548
TAATAAAA	0.225
AATAGGGT	0.148
TAAAACAA	0.261
AGTTGACG	0.019
CACAATAG	0.227
GAGCGTGA	-0.0254
GCCAGCTA	-0.192
TCCTGGCA	-0.0322
ACGGCAAG	0.0378
AAACTGTA	0.135
AAGTCGTA	-0.129
ATTTGATA	0.258
TTACAAAA	0.301
ACCCCTGA	0.128
CGCGCGTC	0.0795
GCTTGTGA	-0.0847
AAACATCA	0.328
AACTTTGC	-0.0155

Sequence	PBM E-score
CCTTTTCA	-0.0167
GGGGCGTA	0.282
TTCCGAAA	0.264
TGCATACA	-0.139
ACCTAATC	0.0677
AAGTAACG	0.141
CTCAAAAA	0.178
TAGTGAAA	0.324
TAAACAAA	0.244
AACCCAGA	-0.108
ACAAGGAC	-0.129
CCAAACGG	-0.0425
ACTTTCAT	-0.0303
GCTCAGCA	-0.0833
GACGTCAC	-0.136
CCCTGACA	-0.0188
ATATTAAC	0.285
AACTTTAA	0.279
CGCCGGCC	-0.00587
GGGATAAA	0.271
TAGGCGGA	-0.0248
AATGTAAA	0.269
GCGGGGAA	0.261
ACCGGTGC	-0.0741
CCTTGAAA	0.21
ATGCCTCG	0.00724

Sequence	PBM E-score
CACCCATA	0.105
CCCAGGTC	-0.207
ATTTGTAG	0.127
GTGTTGCA	0.159
GCCCCGCC	0.33
CTTTTAAA	0.255
AACTGGTA	-0.00841
CAACGCGG	-0.0344
CGTCACAA	0.108
ATTGAAAA	0.352
GGATAAAA	0.279
ATGCACAG	-0.111
ATCTCTTA	0.197
AATAAAAA	0.229
AAATTGTC	0.268
ACTATAAT	0.274
ATATGATA	0.271
CGGTACTA	-0.0556
CTATAAAA	0.235
GAGATCTC	-0.14
CATTGACG	0.0435
CCGATTTA	0.199
GGTTTTCA	0.311
AGCCCCCA	-0.118
ATAAAACC	0.294
GCGTTTTA	0.352

Sequence	PBM E-score
ATTGTTAG	0.0697
AAAATGCA	0.00439
ATATAAAG	0.171
AAAGAAAA	0.351
GACAAACA	0.0473
CTGAAATA	0.202
AAAAAAGA	0.182
CTTGTTGC	0.00409
ATTTAATA	0.267
CGTTTCGC	0.296
AACACGAC	-0.104
CTAGTGTA	0.129
GACTATCA	-0.0567
ATAAATTA	0.255
CGTTTTTA	0.165
